The list is not random: actives were taken first. Their share in the collection is about 2.9%.
IP6K1 inhibitor = inhibitors of human IP6K1; Q92551; IP6K1 kinase, ADP-Glo luminescence, 2 h; stronger effect = lower value; activity change, % (series mostly up to about 58 µM); hit rate 0.81% among 140,000; AID 1645851; in the data active = activity change below about -25%; also: % is scaled to controls: 0 for no effect and ±100 for the full control effect
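ADP-Glo luminescence measures ADP made by human IP6K1 during a 2 h RT reaction with ATP/IP6 (mix at 1.3 mM/130 uM); top library doses 57.5 and 19.1 uM final.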
HEK293 viab = counter-screen for SNCA expression inhibitors: cell viability. HEK-293-SNCA-luc viability, GF-AFC fluorescence, 24 h. Potency, µM (top dose mostly 57.1 µM), without a hit: at the highest dose activity change, negative = cytotoxicity, hits mostly cytotoxic. hit rate 0.12% among 150,000;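 also: potency is read from the fitted curve at half-maximal effect; 0% = DMSO-treated cells and -100% = medium-only wells without cells; nearly all actives have a fitted effect of over 30% in size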
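HEK-293-SNCA-luc cells (1500/well) plated 24 h, then exposed 24 h to a dilution series; GF-AFC added 30 min at 37C, fluorescence 405/540 nm; normalised to medium-only and DMSO wells, Hill fit.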
KDM5B inh = inhibitors of human KDM5B histone demethylase. hit rate 2.6% among 220,000. Q9UGL1. Potency, µM (series often up to 57.7 µM), hits mostly inhibitors. AID 1347165. KDM5B demethylase, FDH-coupled NADH fluorescence (FDH is formaldehyde dehydrogenase); also: potency is read from the fitted curve at half-maximal effect; 0% is about no effect; nearly all actives have a fitted effect of over 70% in size
Target sequence (Q9UGL1 whole entry, looked up): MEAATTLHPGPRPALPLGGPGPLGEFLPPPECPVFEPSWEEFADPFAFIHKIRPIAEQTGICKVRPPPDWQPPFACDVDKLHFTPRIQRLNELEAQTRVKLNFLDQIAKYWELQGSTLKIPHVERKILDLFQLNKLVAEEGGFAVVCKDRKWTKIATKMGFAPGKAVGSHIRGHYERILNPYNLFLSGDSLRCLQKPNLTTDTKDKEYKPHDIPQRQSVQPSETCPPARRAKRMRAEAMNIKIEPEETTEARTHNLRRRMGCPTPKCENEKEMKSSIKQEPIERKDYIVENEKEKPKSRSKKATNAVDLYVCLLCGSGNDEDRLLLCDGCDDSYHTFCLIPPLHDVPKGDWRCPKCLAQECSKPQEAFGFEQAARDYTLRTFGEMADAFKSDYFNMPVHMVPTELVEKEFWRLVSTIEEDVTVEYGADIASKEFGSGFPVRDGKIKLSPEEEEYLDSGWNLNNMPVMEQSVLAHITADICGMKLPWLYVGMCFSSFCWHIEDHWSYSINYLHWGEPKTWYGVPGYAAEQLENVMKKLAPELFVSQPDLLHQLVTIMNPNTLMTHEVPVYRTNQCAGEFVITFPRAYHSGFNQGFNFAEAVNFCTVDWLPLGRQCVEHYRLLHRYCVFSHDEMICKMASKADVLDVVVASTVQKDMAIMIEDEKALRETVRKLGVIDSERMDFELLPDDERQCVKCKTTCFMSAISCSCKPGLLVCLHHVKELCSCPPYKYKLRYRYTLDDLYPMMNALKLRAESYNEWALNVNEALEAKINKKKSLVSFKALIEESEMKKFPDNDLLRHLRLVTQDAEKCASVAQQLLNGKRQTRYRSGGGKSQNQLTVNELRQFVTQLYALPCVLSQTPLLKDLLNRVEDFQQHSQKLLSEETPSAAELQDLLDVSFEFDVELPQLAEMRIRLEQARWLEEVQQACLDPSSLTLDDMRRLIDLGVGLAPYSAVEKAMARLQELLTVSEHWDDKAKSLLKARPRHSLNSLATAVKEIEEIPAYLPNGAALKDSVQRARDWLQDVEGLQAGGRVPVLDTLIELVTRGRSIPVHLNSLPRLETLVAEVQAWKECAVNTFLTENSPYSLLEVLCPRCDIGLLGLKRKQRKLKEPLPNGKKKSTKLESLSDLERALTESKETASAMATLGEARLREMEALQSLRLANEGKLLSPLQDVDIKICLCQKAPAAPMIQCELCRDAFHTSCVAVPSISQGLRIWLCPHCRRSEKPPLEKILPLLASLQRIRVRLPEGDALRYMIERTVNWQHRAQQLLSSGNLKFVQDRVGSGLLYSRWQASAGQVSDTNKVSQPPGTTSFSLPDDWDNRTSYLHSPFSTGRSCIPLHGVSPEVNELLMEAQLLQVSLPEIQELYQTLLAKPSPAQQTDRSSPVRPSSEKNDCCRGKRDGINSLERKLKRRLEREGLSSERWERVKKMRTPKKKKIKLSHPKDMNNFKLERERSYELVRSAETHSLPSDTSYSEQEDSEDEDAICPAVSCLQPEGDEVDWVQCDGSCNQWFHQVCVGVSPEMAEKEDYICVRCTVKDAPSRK
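qHTS format, multiple compound concentrations. Buffer 50 mM HEPES pH 7.5/0.01% Tween-20; 200 nM KDM5BΔAP final; 10 min compound preincubation; substrate-mix levels 12.5 µM peptide, 25 µM α-KG, 0.25 mM NAD⁺; 30 min RT; ΔRFU.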
SNCA expr inhib = inhibitors of alpha-synuclein (SNCA) gene expression | HEK-293 SNCA-luciferase knock-in, luminescence, 24 h | Potency, µM (series often up to 57.2 µM), for inactives: at the top dose activity change, negative = inhibition, actives largely listed as inhibitors | hit rate 0.17% among 140,000;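 also: potency is read from the fitted curve at half-maximal effect; plate controls were DMSO cells for no effect and cell-free wells for full effect; nearly all actives have a fitted effect of over 45% in size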
An asterisk follows results filed as active; i = inactive; ? = inconclusive; . = not tested or not shown; [ ] = remark or other dose. Unless noted, calls follow the shape of the dose curve; as a rule, active = well fitted curve in the direction sought with a large enough effect; inconclusive = small, poorly fitted or top-dose-only effect, or another doubt; inactive = no such curve, though single readings can be large; an effect the other way counts as inactive or inconclusive.

SMILES | IP6K1 inhibitor | HEK293 viab | KDM5B inh | SNCA expr inhib
O=C(NC1CCN(CCn2nc3n(c2=O)CCCC3)C1)c1cccnc1 (stereo not drawn) | -9 | . | . | .
Cc1ccc(C)c(C(=O)NCc2nnc3c(-c4nc(C(C)C)no4)cccn23)c1 | 2 | 6% | ? | 7%
O=C(c1cccnc1)N1CCN(c2nnc3ccc(Cl)cn23)CC1 | 7 | 4% | 16µM* | -3%
COc1cc(-c2ccnc3nc(CC(C)C)nn23)cc(OC)c1OC | -3 | 0% | 18µM* | 7%
CNC(=O)c1cccc(-c2cnc3[nH]cc(CC(=O)Nc4cccc(F)c4)c3c2)c1 | -8 | -20%[87.6 µM] | i | -22%[87.6 µM]
Cc1ccc(NC(=O)CCNc2cnc3cnccn23)cc1F | 26 | 2% | 22µM* | -29%
Cc1ccc(C(=O)Nc2cc3c(cc2C(=O)c2ccccc2)OCCO3)cc1 | . | . | i | .
CCCCOc1ccc(S(=O)(=O)n2nc(C)c(S(=O)(=O)N3CCCCCC3)c2C)cc1 | -6 | 15% | ? | -3%
COc1ccc([C@H]2C[C@@H](O)[C@@H](O)[C@@H]2NCc2ccc(OC)nc2)cc1 | -6 | ? | i | ?
COCCNC(=O)c1cc(-c2ccsc2)nc2c1cnn2C | -5 | 2%[87.6 µM] | . | -10%[87.6 µM]
CCC(C(=O)NCCn1ccn2nc(-c3ccc(OC)cc3)cc2c1=O)c1ccccc1 (stereo not drawn) | -2 | -29% | 20µM* | 1%
COC[C@@H]1CN(c2cnccn2)C[C@H]1C(=O)NCC1CC1 | 0 | 1% | 18µM* | -14%
Cc1noc(C)c1-c1cnc(Nc2cc(F)cc(N3CCOCC3)c2)c2c1CCO2 | -10 | -1%[87.6 µM] | ? | 71%[87.6 µM]
CN1C(=O)c2ccc(NC(=O)C[C@H]3NC(=O)c4ccccc4NC3=O)cc2C1=O | -8 | -2% | 25µM* | 13%
Cc1ccc2nc(C)c(C)c(C(=O)NCc3nc(-c4ncccn4)no3)c2c1 | -1 | -7% | 28µM* | 11%
Cc1cccc(OCC2(CNC(=O)c3cc(C)nn3C)C[C@@H](O)[C@@H](O)C2)n1 (stereo partly drawn) | 11 | -9%[87.6 µM] | 32µM* | 26%[87.6 µM]
N#Cc1cccc(N2CCC3(CC(=O)NC3=O)C2)n1 (stereo not drawn) | 7 | 4% | 28µM* | -28%
COc1cccc(-c2nc3cnccn3c2NCCC(=O)N2CCCC(C)C2)c1 (stereo not drawn) | 6 | ? | 28µM* | 2%
O=C(NCc1nnc2ccc(-c3ccccc3)nn12)c1ccc(Cl)cc1 | 5 | -15% | 28µM* | 1%
CC(NC(=O)CCc1ccccc1)C(=O)N1CCN(c2ccccn2)CC1 (stereo not drawn) | 13 | 3% | 25µM* | -26%
COc1cccc(-c2cc3c(=O)n(CCNC(=O)C4CCCCC4)ccn3n2)c1 | -10 | -12% | i | 75%
Cc1cc(C)c(CNC(=O)c2cc(-c3cnn(C)c3)cc3c2OCCN3C(C)C)c(=O)[nH]1 | -21 | -13%[87.6 µM] | 28µM* | 17%[87.6 µM]
COc1ccc(-c2cc3c(cn2)CN(CCc2ccccc2)CCN3)cc1OC | -2 | ? | 35µM* | 88%[87.6 µM]
COc1ccc(NC(=O)[C@@H]2C[C@@H](c3ccc(F)cc3)N([S+](=O)([O-])c3ccccc3)C2)cc1 | 0 | -10% | i | -18%
COCC(=O)N1CCN2C(=O)N(Cc3ccccc3)C(=O)[C@H]2C1 | 6 | -1%[87.6 µM] | i | 30%[87.6 µM]
SMILES | IP6K1 inhibitor | HEK293 viab | KDM5B inh | SNCA expr inhib
Cc1cc(OCc2nnc(SCc3cc(=O)c4cc(C(N)=O)ccc4[nH]3)n2C)cc(C)c1Cl | . | . | i | .
Cc1noc(C)c1C(=O)N[C@@H]1CN(c2ncccn2)C[C@H]1CN(C)C | 14 | -8% | 32µM* | -11%
c1cc(-c2noc([C@@H]3Cc4nc[nH]c4CN3CC3CCCCC3)n2)ccn1 | 3 | -7%[87.6 µM] | 35µM* | 9%[87.6 µM]
CC(=O)Nc1ccc(S(=O)(=O)NC(c2ccc(F)cc2)c2cccs2)cc1 (stereo not drawn) | . | . | i | .
COC1CCN(C(=O)C2(C)CN(Cc3ccccc3)Cc3ccc(Nc4ccccc4)nc32)CC1 (stereo not drawn) | 7 | -22% | 32µM* | -21%
O=C(CC1CCCC1)N1CC[C@@]2(O)CCN(Cc3ccccn3)C[C@H]2C1 | 4 | 0% | 25µM* | -14%
COCC(=O)N1CCNC[C@H]1C(=O)N[C@@H](Cc1ccc(OC)cc1)C(=O)OC | 0 | -1%[87.6 µM] | i | -8%[87.6 µM]
COc1ccc(CN2CCC3(CC2)CNC(=O)c2ccccc2O3)cc1 | -13 | 0% | i | 8%

From PubChem
